# Measurements reported in ChEMBL document CHEMBL1961873, “Compounds: GSK PKIS; Assays: Nanosyn kinase panel” (2012).
# Molecular target: Serine/threonine-protein kinase 26 (Homo sapiens) (UniProt Q9P289);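 note: mean inhibition of MST4 kinase activity, reported from the GSK PKIS inhibitor-set screening panel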
# Details: at 1 µM
# Sequence of Serine/threonine-protein kinase 26 (Homo sapiens) (Q9P289 2-416 limits assumed): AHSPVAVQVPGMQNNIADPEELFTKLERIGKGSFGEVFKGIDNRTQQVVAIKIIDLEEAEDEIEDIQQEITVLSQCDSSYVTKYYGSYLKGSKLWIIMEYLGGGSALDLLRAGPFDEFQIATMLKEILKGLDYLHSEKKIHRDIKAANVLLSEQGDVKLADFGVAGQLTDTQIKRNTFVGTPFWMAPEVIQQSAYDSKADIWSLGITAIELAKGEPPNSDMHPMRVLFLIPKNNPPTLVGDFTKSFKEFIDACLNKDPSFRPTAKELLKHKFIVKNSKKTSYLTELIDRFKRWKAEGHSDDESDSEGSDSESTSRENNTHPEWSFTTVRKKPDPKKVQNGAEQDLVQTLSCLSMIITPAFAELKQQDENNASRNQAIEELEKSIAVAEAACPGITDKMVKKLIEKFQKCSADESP
row,Structure (SMILES),inhibition [%]
1,NS(=O)(=O)c1ccc(N/C=C2\C(=O)Nc3ccc4ncsc4c32)cc1,74.5
2,CCn1c(-c2nonc2N)nc2c(C#CCN)ncc(OCCCN)c21,2.79
3,COc1cc(C=NNc2ncnc3c2cnn3Cc2ccccc2)ccc1O,2.28
4,Fc1ccc(-c2ncn(C3CCNCC3)c2-c2ccnc(Oc3ccccc3)n2)cc1,0.32
5,COc1cccc(COc2cc(-n3cnc4ccccc43)sc2C(N)=O)c1,-1.08
6,Nc1nonc1-c1nc2cnccc2n1C1CCCCC1,3.95
7,COc1cc2c(cc1Nc1nc(Nc3ccsc3C(N)=O)c3cc[nH]c3n1)N(C(=O)CN(C)C)CCC2,0.17
8,NS(=O)(=O)c1ccc(-c2ccc3c(NC(=O)C4CC4)n[nH]c3c2)cc1,-2.58
9,COc1cccc(-n2ncc3c(N/N=C/c4ccncc4)ncnc32)c1,7.18
10,Cc1cc(-c2ccco2)cc(C)c1/C=C/c1cncc(-c2nn[nH]n2)c1,11.6
11,CCn1c(-c2nonc2N)nc2c(C#CC(C)(C)O)ncc(OCC3CCNCC3)c21,3.31
12,NC(=O)c1sc(-n2cnc3cc(C(F)(F)F)ccc32)cc1OCc1ccccc1Br,3.19
13,CCn1c(-c2nonc2N)nc2c(C#CC(C)(C)O)nc(O[C@@H](CN)c3ccccc3)cc21,10.8
14,CCn1c(-c2nonc2N)nc2c(C#CC(C)(C)O)ncc(OC[C@@H]3CCCN3)c21,-0.64

# Molecular target: Serine/threonine-protein kinase PAK 1 (Homo sapiens) (UniProt Q13153);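 note: values are mean PAK1 inhibition from the GSK PKIS kinase inhibitor set screen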
# Details: at 0.1 µM
# Sequence of Serine/threonine-protein kinase PAK 1 (Homo sapiens) (Q13153 whole entry): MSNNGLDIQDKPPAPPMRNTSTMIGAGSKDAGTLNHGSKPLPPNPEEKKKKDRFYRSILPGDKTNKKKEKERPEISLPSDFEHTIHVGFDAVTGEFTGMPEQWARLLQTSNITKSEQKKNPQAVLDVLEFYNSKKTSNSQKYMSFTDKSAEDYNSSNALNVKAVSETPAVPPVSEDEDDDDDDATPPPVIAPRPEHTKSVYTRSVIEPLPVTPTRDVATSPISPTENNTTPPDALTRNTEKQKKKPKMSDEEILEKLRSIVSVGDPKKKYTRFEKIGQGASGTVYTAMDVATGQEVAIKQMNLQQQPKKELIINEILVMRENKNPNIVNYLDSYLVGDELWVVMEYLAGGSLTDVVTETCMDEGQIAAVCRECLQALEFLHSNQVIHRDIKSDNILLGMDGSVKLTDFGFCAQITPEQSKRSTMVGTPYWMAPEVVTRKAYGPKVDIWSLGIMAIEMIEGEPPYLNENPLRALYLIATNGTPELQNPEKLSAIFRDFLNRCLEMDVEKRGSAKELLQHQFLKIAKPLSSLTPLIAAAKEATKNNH
row,Structure (SMILES),inhibition [%]
1,NS(=O)(=O)c1ccc(N/C=C2\C(=O)Nc3ccc4ncsc4c32)cc1,4.98
2,CCn1c(-c2nonc2N)nc2c(C#CCN)ncc(OCCCN)c21,-1.61
3,COc1cc(C=NNc2ncnc3c2cnn3Cc2ccccc2)ccc1O,0.64
4,Fc1ccc(-c2ncn(C3CCNCC3)c2-c2ccnc(Oc3ccccc3)n2)cc1,3.79
5,COc1cccc(COc2cc(-n3cnc4ccccc43)sc2C(N)=O)c1,0.1
6,Nc1nonc1-c1nc2cnccc2n1C1CCCCC1,-0.52
7,COc1cc2c(cc1Nc1nc(Nc3ccsc3C(N)=O)c3cc[nH]c3n1)N(C(=O)CN(C)C)CCC2,-0.61
8,NS(=O)(=O)c1ccc(-c2ccc3c(NC(=O)C4CC4)n[nH]c3c2)cc1,6.54
9,COc1cccc(-n2ncc3c(N/N=C/c4ccncc4)ncnc32)c1,5.78
10,Cc1cc(-c2ccco2)cc(C)c1/C=C/c1cncc(-c2nn[nH]n2)c1,1.26
11,CCn1c(-c2nonc2N)nc2c(C#CC(C)(C)O)ncc(OCC3CCNCC3)c21,5.46
12,NC(=O)c1sc(-n2cnc3cc(C(F)(F)F)ccc32)cc1OCc1ccccc1Br,1.15
13,CCn1c(-c2nonc2N)nc2c(C#CC(C)(C)O)nc(O[C@@H](CN)c3ccccc3)cc21,0.39
14,CCn1c(-c2nonc2N)nc2c(C#CC(C)(C)O)ncc(OC[C@@H]3CCCN3)c21,-0.64
